# Hits are enriched below; roughly 6.8% of the tested compounds scored in any of these assays.
# Cy5 interf NS3h – Cy5 fluorescence quenchers or enhancers, artefact control for HCV NS3 helicase inhibitor project, biochemical, ChemBridge library, Cy5 readout | Cy5-dT15 DNA with NS3h, fluorescence interference; actives lie on both sides; signal over control mean, under 1 quenches | fluorescence interference ratio at 100 µM | 16,000 compounds, 6% hits | AID 720488, 2013;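 active = compound fluorescence over control fluorescence at most 0.8, a quencher, or at least a set upper limit, an enhancer; inactive = ratio between 0.8 and the set upper limit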
# HCV NS3h FP – HCV NS3 helicase inhibitors, primary screen, biochemical, fluorescence polarization, ChemBridge library | Hepatitis C virus NS3 helicase | NS3h Cy5-dT15 DNA binding | inhibition, % at 100 µM | 16,000 compounds, 1.6% hits | AID 687043, 2013;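 active = inhibition above the average over every tested compound plus 3 SD, cut at about 40% in these data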
# NS3h confirm – HCV NS3 helicase inhibitors, retest, confirmation, biochemical, fluorescence polarization, ChemBridge library; shares compounds with HCV NS3h FP; NS3h binding to Cy5-dT15 DNA; inhibition, % at 100 µM; 240 compounds, 20% hits; AID 720485, 2013;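 active = percent inhibition of 50% or more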
# SSB-DNA FP CB – E. coli SSB-DNA binding inhibitors, counter-screen for HCV NS3 helicase inhibitor project, biochemical, fluorescence polarization, selected ChemBridge compounds; shares compounds with HCV NS3h FP; E. coli SSB binding Cy5-dT15; inhibition, % at 100 µM; 240 compounds, 40% hits; AID 720486, 2013;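 active = inhibition of at least 50%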;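 note: displacers lower Cy5 polarization so higher inhibition means more SSB displaced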
# Target sequence (P0AGE0 whole entry, looked up): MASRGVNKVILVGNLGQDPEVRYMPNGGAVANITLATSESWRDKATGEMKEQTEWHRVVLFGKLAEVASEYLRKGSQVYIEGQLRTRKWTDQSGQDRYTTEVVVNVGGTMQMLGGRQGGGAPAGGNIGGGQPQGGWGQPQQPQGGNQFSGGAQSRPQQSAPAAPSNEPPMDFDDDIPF
# Cy5 SSB interf – Cy5 fluorescence interference with SSB-bound oligo, artefact control for HCV NS3 helicase inhibitor project, biochemical, E. coli SSB, selected ChemBridge compounds. shares compounds with HCV NS3h FP. Cy5-dT15/E. coli SSB fluorescence interference; actives lie on both sides. fluorescence interference ratio at 100 µM. 240 compounds, 8% hits. AID 720487, 2013;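 active = fluorescence interference ratio at or above 1.2, signal boosting, or at or below 0.8, signal quenching; inactive = ratio between 0.8 and 1.2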;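 note: ratio of compound well signal to mean negative control signal so 1 means no effect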
# Cy5 fluor confirm – Cy5-DNA-NS3h complex fluorescence interference, confirmation, artefact control for HCV NS3 helicase inhibitor project, biochemical, ChemBridge library; fluorescence interference ratio at 100 µM, hits read low; 240 compounds, 44% hits; Cy5-dT15 DNA/NS3h fluorescence interference counterscreen; AID 720489, 2013; shares compounds with HCV NS3h FP;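 active = fluorescence interference ratio at or below 0.8 quencher or at or above a set limitenhancer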;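 note: ratio of compound fluorescence to mean of negative controls so 1 means no interference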
# * marks the source's active call; other numbers are inactive results; . = not tested or not shown.
SMILES,Cy5 interf NS3h,HCV NS3h FP,NS3h confirm,SSB-DNA FP CB,Cy5 SSB interf,Cy5 fluor confirm
CC1C(c2ccccc2)=[N+]([O-])C(C)(c2ccc(Cl)cc2)N1O (centres undefined),0.94,-2,.,.,.,.
CC(N=C(NS(=O)(=O)c1ccccc1)c1ccccc1)C(=O)O (centres undefined),1,-15,.,.,.,.
O=C1C=CC(=O)N1c1ccccc1N1C(=O)C=CC1=O,1,81*,63*,11,0.98,0.95
CCOc1cccc2c1NC(C)(C)c1sn(-c3ccccc3OC)c(=S)c1-2,0.98,11,.,.,.,.
CC(NC(=O)/C(CCCC#N)=N\O)c1ccccc1 (centres undefined),1.1,4,.,.,.,.
CC(C)c1ccc(NC(=O)C2COc3ccccc3O2)cc1 (centres undefined),1,11,.,.,.,.
O=C1NC(=S)N(c2ccc(Cl)cc2)C(=O)/C1=C\c1ccc(-c2cccc(C(=O)O)c2)o1,1,72*,57*,98*,0.92,0.91
Cc1nc2c(C)c(-c3ccccc3)[nH]n2c(=O)c1C,1.1,20,.,.,.,.
OC12CCCCC1C1(O)CCCCC1C1(CCCCC1)O2 (centres undefined),0.96,-6,.,.,.,.
CC(=O)N1CCN(c2ccc(NC(=O)c3cccc(Br)c3)cc2)CC1,1,12,.,.,.,.
CC1(C)CC(=O)C=C(Nc2ccc(NC3=CC(=O)CC(C)(C)C3)cc2)C1,1.2,44*,-1,8,1,0.8*
CN(CCO)S(=O)(=O)c1ccc2c(c1)Cc1cc(S(=O)(=O)N(C)CCO)ccc1-2,1,5,.,.,.,.
COc1ccccc1N(CC(=O)Nc1cc(Cl)cc(Cl)c1)S(=O)(=O)c1ccccc1,0.98,8,.,.,.,.
Cc1cc(C)cc(N2C(=O)NC(=O)/C(=C\c3ccc(O)c(Br)c3)C2=O)c1,0.99,38,9,24,0.96,0.75*
O=C(CSc1nc2ccccc2s1)NC(c1ccccc1)c1ccccc1,1,3,.,.,.,.
CCc1ccccc1NC(=O)c1c(NC(=O)c2cccs2)sc2c1CCCCC2,1.1,7,.,.,.,.
COc1ccc(OC)c(N2C(=O)NC(=O)/C(=C/C=C/c3ccccc3)C2=O)c1,0.92,49*,21,32,0.98,0.83
Cc1c(C(=O)O)cccc1-n1c(C)ccc1C,1.4*,97*,67*,106*,0.94,0.95
COc1ccc(S(=O)(=O)Nc2ccc([N+](=O)[O-])cc2)cc1,1,6,.,.,.,.
O=C(Nc1cccc(I)c1)c1ccc(-c2ccccc2)cc1,1.1,4,.,.,.,.
O=C1C=CC(=O)N1c1ccc(OC(F)F)cc1,0.82,46*,33,9,0.94,0.86
CCN1C(=O)/C(=C\c2cn(-c3ccccc3)nc2-c2ccc(Br)cc2)SC1=S,1.1,7,.,.,.,.
C/C(=C\C(=O)c1ccc(Br)cc1)Nc1ccccc1C,1,6,.,.,.,.
O=C(O)c1ccc(-c2ccc(C=C3C(=O)c4ccccc4C3=O)o2)cc1Cl,1.1,22,.,.,.,.
Nc1nnnn1/N=C\c1ccc(OCc2ccccc2)cc1,1.1,-5,.,.,.,.
SMILES,Cy5 interf NS3h,HCV NS3h FP,NS3h confirm,SSB-DNA FP CB,Cy5 SSB interf,Cy5 fluor confirm
Cc1ccc(-n2c(-c3ccccc3F)nc3c(cnn3-c3ccccc3)c2=O)cc1,1.2,41*,3,7,1.1,0.77*
O=C(COc1ccc([N+](=O)[O-])cc1)Nc1ccc2oc(-c3ccccc3F)nc2c1,1,2,.,.,.,.
Cc1ccc(N2C(=O)/C(=C/c3ccc(Oc4ccc([N+](=O)[O-])cn4)cc3)C(=O)NC2=S)c(C)c1,1,-4,.,.,.,.
CN(C)c1ccc(/C=C2\C(=O)NC(=S)N(c3ccc(Br)cc3)C2=O)cc1,1.3*,64*,20,96*,1.2*,0.87
CN1C(=O)/C(=C\c2cccc(OCc3cccc4ccccc34)c2)SC1=S,1.2,-1,.,.,.,.
Cc1cccc(Cl)c1NC(=O)C1CC(=O)N(c2ccc(Br)cc2)C1 (centres undefined),1.1,19,.,.,.,.
CN(C)c1ccc(N2C(=O)C=CC2=O)cc1,0.96,65*,43,16,1,0.76*
CC(/C=C1\SC(=S)N(C(C(=O)O)c2ccccc2)C1=O)=C\c1ccccc1 (centres undefined),0.94,24,4,5,0.97,0.69*
